# According to PubChem BioAssay (NCI):
# This is part of a sample that, as a whole, favours compounds with a hit. Of some 83,000 tested, about 20% had one in any assay.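 Assay: single dose, 48 h. Readout: percent growth (0 = no net growth; negative = cell death). Active: <10.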 Unmarked numbers belong to inactive results. The source made the active and inactive calls.
# System: RPMI-8226 leukemia
# Assay: NCI-60 one-dose screen, 48 h (100 = growth as untreated, 0 = no growth, -100 = all killed)
# Conditions: 10 µM
row,SMILES,growth
1,COc1ccccc1C(=O)NNC(=O)CSc1nc2c(c(=O)[nH]1)CCCC2,98.1%
2,C=C1CCC2C3(C)COC(c4cccc(F)c4)OC3CCC2(C)C1CC(O)C1=CCOC1=O (stereo not drawn),20.6%
3,C=C1CCC2C3(C)COC(c4c(F)cccc4F)OC3CCC2(C)C1C/C=C1/C(=O)OCC1O (stereo not drawn),15.3%
4,Nc1nnc(-c2c[nH]c3ccc(F)cc23)c(-c2c[nH]c3ncccc23)n1,60.3%
5,CC(=O)NS(=O)(=O)c1ccc(NC(=O)CSC2=NC(c3ccccc3)C(C(C)=O)=C(C)N2)cc1 (stereo not drawn),96%
6,COC1=C[C@@]23CCC(=O)N2CCc2cc4c(cc2[C@H]3[C@H]1OC(=O)C(C)(C)O)OCO4,92.3%
7,Nc1nc(-c2ccccc2)cs1,34.6%
8,COC(=O)c1c(C(=O)OC)c2n(c1C)[C@@H]([C@@H](C)[C@H]1CC[C@H]3[C@@H]4CCC5=CC(=O)CC[C@]5(C)[C@H]4CC[C@]13C)SC2,-11.5% (active)
9,C/C(=N\NC(N)=S)c1ccc(Nc2nc(SC(C)C)nc(-c3ccccc3)c2C#N)cc1,72.3%
10,COc1ccc(-c2cc(-c3cc(C(=O)c4ccc(Br)cc4)n4ccc(C)cc34)nc(N)c2C#N)cc1,86.8%
11,CC(=O)Nc1ccc(-n2cnc3cc(-c4ccc(NS(C)(=O)=O)cc4)ccc32)cc1,55.8%
12,O=c1cc(-c2ccccc2)oc2cc(OCCCCNCc3ccccc3)cc(O)c12,-22.6% (active)
13,C/C(=N\N=C\c1ccc(Cl)c([N+](=O)[O-])c1)c1ccc2c(c1)Nc1ccccc1S2,33.3%
